PubChem BioAssay
The source made the active and inactive calls. Unless noted, how the calls were made is not given here.

Columns and labels:
[1] = resazurin metabolic signal in HepG2 cells – cell-based, resazurin fluorescence, 24 h, PK04 Diversity Set, profiling panel (AID 1172); conditions: HepG2 viability, higher = more signal; further: test concentration not given here
[2] = budding yeast growth changes without added modifier – OD600, strain BY4716, 24 h, basal condition, primary screen (AID 1173); conditions: S. cerevisiae BY4716 growth, OD600, 24 h; higher = more signal, called active from +8 up or from −8 down
[3] = viability profiling in MM1S myeloma cells – cell-based, resazurin fluorescence, basal, 24 h, PK04 Diversity Set, profiling panel (AID 1174); conditions: higher = more signal, called active from +8 up or from −8 down;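 further: MM1S multiple myeloma cell line; test concentration not given here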
[4] = biological target: Dihydroorotate dehydrogenase (quinone), mitochondrial (Plasmodium falciparum (isolate 3D7)) (UniProt Q08210); assay: inhibition of P. falciparum DHODH – biochemical, C-terminal His tag, absorbance 600 nm, primary screen (AID 1175); conditions: PfDHODH enzyme, DCIP absorbance 600 nm; higher = more signal, called active from +8 up or from −8 down;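 further: recombinant parasite enzyme with a five histidine tag at its C terminus; test concentration not given here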
[5] = inhibition of PAO1 biofilm formation – strain PAO1, LB-PBS medium, absorbance 600 nm, primary screen (AID 1176); further: test concentration not given here; conditions: P. aeruginosa PAO1 growth/biofilm, A600, 12 h; higher = more signal
[6] = growth modulation of vineyard yeast isolate – strain RM11-1a, OD600, basal, 24 h, primary screen (AID 1177);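 further: cultures grown under basal conditions with no added stressor; test concentration not given here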; conditions: S. cerevisiae RM11-1a growth, OD600, 24 h; higher = more signal, called active from +8 up or from −8 down
[7] = growth of efflux-deficient E. coli DRC39 – strain DRC39, OD650, 24 h, E. coli filamentation inducers, primary screen (AID 1178);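 further: growth measured as culture turbidity by optical density at 650 nm; test concentration not given here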; conditions: E. coli DRC39 acrAB, higher = more signal, called active from +8 up or from −8 down
[8] = growth of efflux-deficient E. coli DRC39 – strain DRC39, OD650, 48 h, E. coli filamentation inducers, primary screen (AID 1179);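 further: screen aims at cell division blockers that make cells filament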; conditions: E. coli DRC39 delta-acrAB growth, higher = more signal, called active from +8 up or from −8 down
[9] = viability profiling in RPMI8226 myeloma cells – cell-based, resazurin fluorescence, basal, 24 h, PK04 Diversity Set, profiling panel (AID 1180); conditions: higher = more signal;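 further: RPMI8826 multiple myeloma cell line at 5000 cells per well; test concentration not given here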
[10] = biological target: E3 ubiquitin-protein ligase XIAP (Homo sapiens) (UniProt P98170); assay: small molecules binding XIAP protein – biophysical, small-molecule microarray, fluorescence 635 nm, primary screen (AID 1181); conditions: higher = more signal;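 further: score merges 667 nm emission and signal to noise over triplicate slides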
Sequence of E3 ubiquitin-protein ligase XIAP (Homo sapiens) (P98170 whole entry, looked up): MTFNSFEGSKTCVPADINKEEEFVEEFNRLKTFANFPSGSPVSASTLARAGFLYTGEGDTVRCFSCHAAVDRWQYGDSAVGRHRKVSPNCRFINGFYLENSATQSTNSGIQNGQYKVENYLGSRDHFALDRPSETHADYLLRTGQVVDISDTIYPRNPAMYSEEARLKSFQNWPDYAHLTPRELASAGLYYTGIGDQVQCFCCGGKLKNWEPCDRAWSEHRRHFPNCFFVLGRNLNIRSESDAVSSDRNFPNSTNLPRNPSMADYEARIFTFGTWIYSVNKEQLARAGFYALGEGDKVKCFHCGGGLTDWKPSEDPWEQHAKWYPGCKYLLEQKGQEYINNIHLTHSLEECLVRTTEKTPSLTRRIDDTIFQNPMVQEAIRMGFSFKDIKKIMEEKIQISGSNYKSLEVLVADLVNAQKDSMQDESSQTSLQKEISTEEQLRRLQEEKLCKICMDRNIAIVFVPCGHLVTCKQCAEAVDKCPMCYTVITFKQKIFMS

Sequence of Dihydroorotate dehydrogenase (quinone), mitochondrial (Plasmodium falciparum (isolate 3D7)) (Q08210 whole entry, looked up): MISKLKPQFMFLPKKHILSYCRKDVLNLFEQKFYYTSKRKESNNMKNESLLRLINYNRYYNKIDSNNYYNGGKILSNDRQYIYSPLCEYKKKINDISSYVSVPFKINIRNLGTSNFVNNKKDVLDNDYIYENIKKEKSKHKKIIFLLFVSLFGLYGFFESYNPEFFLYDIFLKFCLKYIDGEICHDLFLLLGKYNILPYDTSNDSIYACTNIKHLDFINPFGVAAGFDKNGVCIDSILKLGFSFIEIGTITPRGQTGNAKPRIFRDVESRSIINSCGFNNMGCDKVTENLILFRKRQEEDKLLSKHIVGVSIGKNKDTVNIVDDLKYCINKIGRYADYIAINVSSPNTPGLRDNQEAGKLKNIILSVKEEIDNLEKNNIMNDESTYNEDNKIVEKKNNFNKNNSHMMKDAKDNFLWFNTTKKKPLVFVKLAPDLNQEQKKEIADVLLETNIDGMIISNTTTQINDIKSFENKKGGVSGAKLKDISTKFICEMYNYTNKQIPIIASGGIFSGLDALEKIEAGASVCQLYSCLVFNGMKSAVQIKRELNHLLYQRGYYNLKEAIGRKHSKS

Row | SMILES | z-score [1] | z-score [2] | z-score [3] | composite z-score [4] | z-score [5] | z-score [6] | z-score [7] | z-score [8] | z-score [9] | composite z-score [10]
1 | C=C[C@H](CO)NS(=O)(=O)c1ccc(Br)cc1 | 0.578 | 0.0356 (inactive) | 0.44 (inactive) | -1.05 (inactive) | -0.621 (inactive) | 0.34 (inactive) | 0.328 (inactive) | 0.276 (inactive) | 0.0112 | -0.0559
2 | CNS(=O)(=O)c1ccc(C)cc1 | 0.925 | -1.13 (inactive) | 0.68 (inactive) | -1.05 (inactive) | 0.426 (inactive) | -1.4 (inactive) | 0.738 (inactive) | 0.774 (inactive) | -0.149 | -0.328
3 | COC(=O)[C@@]1(Cc2ccc(OC)cc2)[C@H]2c3cc(C(=O)N4CCCC4)n(CCN4CNCC4=O)c3C[C@H]2CN1C(=O)c1ccccc1 | -0.66 | 0.818 (inactive) | -0.359 (inactive) | 0.0916 (inactive) | 1.68 (inactive) | 1.22 (inactive) | -0.146 (inactive) | -0.199 (inactive) | 0.0221 | 0.778
4 | C=C[C@H](OC)[C@@H](OC(=O)Nc1ccc(OC)cc1)c1ccc(O)c(F)c1 | -0.709 | -3.76 (inactive) | -1.78 (inactive) | -1.89 (inactive) | 1.05 (inactive) | 0.974 (inactive) | 1.41 (inactive) | 0.98 (inactive) | 1.69 | 0.0623
5 | COCCOC(=O)N1C(=O)[C@@]2(c3cc(C#CC4(O)CCCCCC4)ccc31)[C@H](c1ccccc1OCCO)N1[C@H](c3ccccc3)[C@H](c3ccccc3)OC(=O)[C@H]1[C@@H]2C(=O)N1CCN(c2ncccn2)CC1 | -0.645 | 1.61 (inactive) | -0.349 (inactive) | 0.122 (inactive) | 2.03 (inactive) | 2.39 (inactive) | 0.0296 (inactive) | 0.946 (inactive) | -0.874 | 0.0774
6 | Cc1ccc([C@@H]2C[C@@H](Sc3ccccc3)[C@H](C(=O)O)CN2S(=O)(=O)c2ccc(C)cc2)cc1 | 0.391 | -1.58 (inactive) | -1.48 (inactive) | -0.351 (inactive) | 0.657 (inactive) | 0.455 (inactive) | -0.634 (inactive) | -0.518 (inactive) | -0.738 | 0.312
7 | COCCCNC(=O)[C@@H]1c2ccccc2C(=O)N(Cc2ccccc2Cl)[C@H]1c1ccc(CO)cc1 | -0.378 | -0.259 (inactive) | 0.655 (inactive) | -0.636 (inactive) | 0.692 (inactive) | -1.02 (inactive) | 0.987 (inactive) | 1.16 (inactive) | 0.871 | 0.78
8 | C=C(C(=O)CC[C@@H](OC(=O)c1cccnc1)c1ccccc1OCCO)C(C)C | -0.0206 | -1.51 (inactive) | -0.444 (inactive) | -0.0125 (inactive) | 0.613 (inactive) | -0.337 (inactive) | 0.335 (inactive) | 0.195 (inactive) | -0.632 | -0.0872
9 | COc1ccc(CCNC(=O)[C@@]2(Sc3ccc(C)cc3)CC(=O)N(C3Cc4ccccc4C3)[C@@H]2c2ccc(CO)cc2I)cc1 | 0.0641 | -3.1 (inactive) | -2.13 (inactive) | 0.371 (inactive) | -0.171 (inactive) | 1 (inactive) | 0.0559 (inactive) | -0.325 (inactive) | -1.43 | 0.148
10 | COc1ccc(C#Cc2ccc3c(c2)[C@]2(C(=O)N3)[C@H](C(=O)NC[C@H](O)c3ccccc3)[C@H]3C(=O)O[C@H](c4ccccc4)[C@H](c4ccccc4)N3[C@@H]2c2ccc(O)cc2)cc1 | -0.475 | -0.26 (inactive) | -2.61 (inactive) | 0.843 (inactive) | 0.971 (inactive) | 2.29 (inactive) | 0.0945 (inactive) | 0.51 (inactive) | -3.97 | 0.262
11 | CCCC[C@@H]1C[C@H]1[C@@H](NC(=O)c1ccccc1)c1ccc(C(=O)OC)cc1 | -0.186 | -1.61 (inactive) | -0.892 (inactive) | -0.265 (inactive) | 0.771 (inactive) | -0.75 (inactive) | -0.986 (inactive) | -0.885 (inactive) | 0.0845 | -0.0143
12 | COC(=O)C(CC#Cc1ccc2c(c1)[C@]1(C(=O)N2)[C@H](C(=O)Nc2nc3ccccc3s2)[C@H]2C(=O)O[C@H](c3ccccc3)[C@H](c3ccccc3)N2[C@@H]1c1ccc(O)cc1)C(=O)OC | 0.793 | -0.0312 (inactive) | 0.792 (inactive) | -0.72 (inactive) | 1.23 (inactive) | 0.698 (inactive) | -0.0857 (inactive) | -0.169 (inactive) | -2 | 0.208
13 | Cc1ccc(S[C@]2(C(=O)NC3CC3)CC(=O)N(Cc3ccccc3)[C@@H]2c2ccc(CO)cc2I)cc1 | 0.417 | -3.23 (inactive) | -2.45 (inactive) | -1.47 (inactive) | 0.751 (inactive) | -1.46 (inactive) | 0.714 (inactive) | 0.753 (inactive) | -1.71 | -0.252
14 | O=C(NC1CC1)[C@@H]1c2ccccc2C(=O)N(Cc2ccccc2Cl)[C@H]1c1ccc(CO)cc1 | 0.382 | -2.09 (inactive) | -0.0621 (inactive) | -1.36 (inactive) | 0.994 (inactive) | -2.66 (inactive) | 1.28 (inactive) | 1.49 (inactive) | 0.69 | 0.0297
15 | NC(=O)N1C(=O)C2C(C1=O)C1C=C(c3ccc(CO)cc3)C2C(c2cccs2)N1Cc1cccc(OC(F)(F)F)c1 (stereo not given) | -0.532 | -4.02 (inactive) | -0.683 (inactive) | -8.36 (active) | -0.79 (inactive) | -1.87 (inactive) | -5.27 (inactive) | -4.66 (inactive) | -0.452 | 0.278
16 | CN(C)CCCC[C@@H]1NC(=O)[C@@H]2C[C@H](C(=O)NCCCCCCN)[C@H](c3cccc(OCCO)c3)N2C1=O | -0.06 | -0.543 (inactive) | 0.124 (inactive) | -0.981 (inactive) | 0.187 (inactive) | -1.17 (inactive) | -0.459 (inactive) | -1 (inactive) | -0.851 | 0.115
17 | COC(=O)c1c(CC[C@@H](CO)NC(=O)NCCn2cc(C3(O)CCCC3)nn2)oc(C(C)=O)c1C(=O)OC | -0.777 | -0.394 (inactive) | -0.691 (inactive) | -0.35 (inactive) | 0.173 (inactive) | -0.77 (inactive) | -0.426 (inactive) | -0.828 (inactive) | -0.581 | -0.0343
18 | [N-]=[N+]=NCc1ccccc1[C@@H]1OC(c2ccc(OCCCO)cc2)=N[C@]1(Cc1ccccc1)C(N)=O | 0.854 | -2.19 (inactive) | -0.422 (inactive) | -0.717 (inactive) | 0.177 (inactive) | 0.895 (inactive) | 0.671 (inactive) | -0.492 (inactive) | -0.0348 | 0.319
19 | C=CC[C@]1(C(=O)NCc2ccccc2)N=C(c2ccc(OCCCO)cc2)O[C@H]1c1ccccc1N=[N+]=[N-] | -0.0155 | -0.737 (inactive) | -1.93 (inactive) | 1.52 (inactive) | 1.39 (inactive) | 0.599 (inactive) | 0.498 (inactive) | -0.822 (inactive) | -1.31 | 0.0623
20 | Oc1ccc2cc[n+](Cc3sc4ccccc4c3Cl)cc2c1 | -1.23 | -0.225 (inactive) | -1.42 (inactive) | -0.427 (inactive) | -0.0748 (inactive) | 0.474 (inactive) | -0.257 (inactive) | -0.952 (inactive) | -0.624 | -0.0095
21 | NC(=O)[C@@H]1[C@H]2C(=O)O[C@H](c3ccccc3)[C@H](c3ccccc3)N2[C@H](c2ccc(O)cc2)[C@@]12C(=O)Nc1ccccc12 | 0.363 | -1.39 (inactive) | 0.307 (inactive) | -0.565 (inactive) | 0.449 (inactive) | -0.665 (inactive) | 0.385 (inactive) | -0.766 (inactive) | -0.224 | 0.0073
22 | O=C1C2C=CC(C(O)c3cc(C(F)(F)F)cc(C(F)(F)F)c3)N(n3cnnc3)C2C(=O)N1Cc1ccccc1 (stereo not given) | -0.064 | -1.01 (inactive) | -0.497 (inactive) | 0.861 (inactive) | 0.933 (inactive) | 1.09 (inactive) | 0.375 (inactive) | 0.589 (inactive) | -0.394 | 0.0945
23 | C=C(CCCC)C(=O)CC[C@@H](OC(=O)c1ccccc1-c1ccccc1C(=O)O)c1ccc(OCCO)cc1 | -0.268 | -1.78 (inactive) | -0.276 (inactive) | -1.25 (inactive) | 0.956 (inactive) | -0.585 (inactive) | -0.0062 (inactive) | -0.297 (inactive) | 0.692 | -0.182
24 | C=C(/C(=C/C[C@H](OC(C)=O)c1ccccc1OCCO)c1cnc2ccccc2c1)C(C)C | -0.558 | 0.323 (inactive) | -1.09 (inactive) | -5.2 (inactive) | 2.19 (inactive) | 1 (inactive) | -0.672 (inactive) | -0.622 (inactive) | -0.817 | -0.238
25 | COCCOC(=O)N1C(=O)[C@@]2(c3cc(C#CCNC(N)=O)ccc31)[C@H](C(=O)N1CCN(c3ncccn3)CC1)[C@H]1C(=O)O[C@H](c3ccccc3)[C@H](c3ccccc3)N1[C@@H]2c1ccc(OCCO)cc1 | -0.488 | 1.51 (inactive) | -0.814 (inactive) | -0.0103 (inactive) | 2.43 (inactive) | 2.16 (inactive) | 0.142 (inactive) | 0.567 (inactive) | -0.83 | 0.0627
